Assay outcomes as filed in PubChem.
Hits are enriched below; roughly 18% of the tested compounds scored in any of these assays.
TDP1 block: TDP1 (human) enzyme inhibition; Q9NUW8; recombinant TDP1, AlphaScreen DNA substrate cleavage; Potency, µM (top dose mostly 130 µM), for inactives: top-dose activity change, negative = inhibition, hits mostly inhibitors; 350,000 tested, 0.28% active; AID 485290; further: potency means the concentration at half of the fitted maximal effect; on the % scale 0 is the no-effect control and ±100 the full control effect; nearly all actives have a fitted effect of over 40% in size
Target sequence (Q9NUW8 whole entry, looked up): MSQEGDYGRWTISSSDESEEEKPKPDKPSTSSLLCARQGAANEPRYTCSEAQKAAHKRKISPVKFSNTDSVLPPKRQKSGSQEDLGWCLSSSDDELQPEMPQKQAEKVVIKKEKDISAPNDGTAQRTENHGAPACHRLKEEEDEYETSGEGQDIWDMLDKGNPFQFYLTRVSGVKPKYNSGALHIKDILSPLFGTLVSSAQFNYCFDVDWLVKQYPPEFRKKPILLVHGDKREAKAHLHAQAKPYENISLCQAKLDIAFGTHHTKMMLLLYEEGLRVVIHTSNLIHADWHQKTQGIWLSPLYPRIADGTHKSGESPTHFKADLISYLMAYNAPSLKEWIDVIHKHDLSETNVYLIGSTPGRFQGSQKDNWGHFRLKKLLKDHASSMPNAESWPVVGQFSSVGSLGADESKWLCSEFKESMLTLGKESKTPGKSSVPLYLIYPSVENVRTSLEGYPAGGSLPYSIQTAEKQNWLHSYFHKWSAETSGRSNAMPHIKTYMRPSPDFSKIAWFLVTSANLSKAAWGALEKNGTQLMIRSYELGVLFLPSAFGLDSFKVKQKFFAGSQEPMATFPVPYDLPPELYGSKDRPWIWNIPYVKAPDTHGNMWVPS
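Signal: AlphaScreen proximity between streptavidin donor and anti-FITC acceptor beads on intact substrate. Reaction: Tdp1 1 nM, substrate 15 nM final, 5 min RT after 15 min compound preincubation.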
TGFb inhibitor: blocks TGF-b signaling | HepG2 CAGA-GFP TGF-b/SMAD3 reporter, GFP fluorescence, 18 h; TGF-beta stimulated, 500 pg/mL final | Potency, µM (doses to about 46.1 µM), for inactives: at the highest dose activity, negative = inhibition, hits mostly inhibitors | 410,000 tested, 1.2% active; further: potency means the concentration at half of the fitted maximal effect; on the % scale 0 is the no-effect control and ±100 the full control effect; nearly all actives have a fitted effect of over 65% in size
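HEPG2 CAGA-GFP reporter cells (1000/well, DMEM with 1% FBS) received compounds, then recombinant TGF-beta at 500 pg/mL final for 18 hours at 37 degrees C. Per-cell GFP summed per well was normalised to unstimulated and stimulated DMSO controls before curve fitting.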
TDP1 cell CPT: growth inhibition of DT40 Tdp1-/-;hTDP1 cells with camptothecin (screen for TDP1 inhibitors); chicken DT40 Tdp1-/-;hTDP1 cells + 20 nM CPT, ATP luminescence, 48 h; Potency, µM (series often up to 46.2 µM), for inactives: at the highest dose activity change, negative = growth inhibition, most hits filed as inhibitors; 420,000 tested, 12% active; AID 686979; further: potency means the concentration at half of the fitted maximal effect; on the % scale 0 is the no-effect control and ±100 the full control effect; nearly all actives have a fitted effect of over 55% in size
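Chicken DT40 Tdp1-/- cells complemented with human TDP1, 400 cells/well, exposed to compounds plus 20 nM camptothecin for at least 48 h at 37 C; viability read as ATP content by CellTiter-Glo luminescence.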
TDP1 cell noCPT: qHTS for Inhibitors of human tyrosyl-DNA phosphodiesterase 1 (TDP1): qHTS in cells in absence of CPT. DT40 Tdp1-/- hTDP1 cells, no CPT, ATP luminescence, 48 h. Potency, µM (titrated, usually from 46.2 µM), inactives show top-dose activity change, negative = growth inhibition, hits mostly inhibitors. 420,000 tested, 15% active. AID 686978, 2013; further: potency means the concentration at half of the fitted maximal effect; on the % scale 0 is the no-effect control and ±100 the full control effect; nearly all actives have a fitted effect of over 55% in size
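Cells were dispensed at 400 per well, compounds added by pin tool, plates incubated ≥48 hr at 37 °C, then CellTiter-Glo added for 30 min at room temperature before luminescence reading. Line: DT40 Tdp1-/- complemented with hTDP1; camptothecin omitted.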
HepG2 tox: counter-screen for TGF-b inhibitors: cytotoxicity in HepG2 cells | HepG2 CAGA-GFP viability, ATP luminescence, 18 h | Potency, µM (top dose mostly 46.1 µM), inactives show top-dose activity change, negative = cytotoxicity, usual class: cytotoxic | 410,000 tested, 0.76% active; further: potency means the concentration at half of the fitted maximal effect
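CellTiter-Glo luminescence gave cytotoxicity after 18 hours at 37 degrees C. The cells were HepG2 CAGA-GFP in 1% FBS DMEM, stimulated with 500 pg/mL TGF-beta after compound addition. %Activity was normalised to no-cell wells (complete cell-killing) and DMSO (no toxicity), and curves were fitted and classified.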
IL-1B inflam inh: inflammasome signaling inhibition, IL-1 beta readout; THP-1 LPS/ATP IL-1B secretion, AlphaLISA, 16 h; hits give low values; activity change, % at 57.5 µM; 360,000 tested, 4.7% active; in the data active means activity change below about -50%; inconclusive means mostly about -30% to -49%; further: on the % scale 0 is the no-effect control and ±100 the full control effect
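THP-1 cells pretreated 1 hr with compounds (up to 57.5 uM final), then stimulated with LPS (250 ng/mL final) plus ATP (1.25 mM final); secreted IL-1B measured by AlphaLISA after 16 hr, decreased signal indicating inhibition.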
* = called active by the depositor; ? = inconclusive; . = not tested or not shown; [ ] = dose if it differs, or a comment. Unless noted, the call rests on the fitted dose curve; in most records, active means well fitted curve in the direction sought with a large enough effect; inconclusive means small, poorly fitted or top-dose-only effect, or another doubt; inactive means no such curve, though single readings can be large; an effect the other way counts as inactive or inconclusive.

SMILES	TDP1 block	TGFb inhibitor	TDP1 cell CPT	TDP1 cell noCPT	HepG2 tox	IL-1B inflam inh
CCOC(=O)Cc1csc(NC(=O)c2ccncc2)n1	3%	-14%	?	?	1%	-10
Nc1c(CC(=O)O)cccc1C(=O)c1ccccc1	.	.	11%	1%	.	.
COc1ccc(S(=O)(=O)Cc2ccc(C(=O)NC3CCCCC3)o2)cc1	2%	-5%	-29%	?	-1%	-5
COc1ccc(C(CCNCc2ccc(OC(C)C)cc2)C(C)C)cc1 (stereo not given)	3%	?	4.6µM*	6.5µM*	22µM*	.
COc1cc(-c2cnc3ccccc3c2)cc2c1OCCN(C(=O)CCn1nc(C)cc1C)C2	.	.	3%[9.04 µM]	-25%	.	.
CC1CC(C)CN(C(C)C(=O)Nc2cc(S(=O)(=O)N3CCCCC3)ccc2Cl)C1 (stereo not given)	0%	-2%	?	15µM*	12%	-15
CC1CCN(C(C(=O)NC2CCCCC2)c2cc3c(cc2[N+](=O)[O-])OCO3)CC1 (stereo not given)	3%	-19%	4%	1%	3%	-4
COc1cc(=O)n2c(c1C(=O)N(C)C(C)c1ccco1)CCN(C(=O)c1ccc(C(C)=O)cc1)CC2 (stereo not given)	.	.	-12%	-15%	.	.
CCOC(=O)C1=C(COC(=O)/C=C/c2ccc(OC)cc2)NC(=O)NC1C (stereo not given)	-2%	0%	9.2µM*	21µM*	-35%	-3
C/C(=N/NC(=O)CNC(=O)c1cccs1)c1ccco1	1%	-9%	13%	-1%	7%	4
Cc1ccc(/C=C2/Sc3ccc(C(=O)NCc4ccccn4)cc3NC2=O)cc1	32µM*	1%	?	-10%	2%	-2
O=S1(=O)C2CC3OC2(CC3c2ccc(F)cc2)CN1Cc1ccc(Cl)cc1 (stereo not given)	4%	-12%	.	.	2%	.
CCCCn1c(=N)c(S(=O)(=O)c2ccc(C)cc2)cc2c(=O)n3cc(C)ccc3nc21	9%	-6%	-5%	1%	3%	.
CC(C)N(Cc1ccccc1)C(=O)CCS(=O)(=O)c1cc2c(cc1Cl)NC(=O)CO2	6%	-1%	.	.	-26%	.
Cc1ccc2sc(N(CCCN(C)C)C(=O)CN3C(=O)c4ccccc4C3=O)nc2c1C	1%	?	21µM*	21µM*	-82%	?
COc1cc(/C=C2\C=Cc3ccccc32)cc(OC)c1OC	.	48%	?	16µM*	-26%	.
CCNC(=S)N1CCN(c2ccccn2)CC1	0%	-2%	26%	-23%	3%	-13
CN(C)Cc1cn(CC[C@@H]2CC[C@@H](NC(=O)Nc3ccccc3F)[C@@H](CO)O2)nn1	.	.	-11%	2%	.	0
O=C(COc1ccccc1[N+](=O)[O-])Nc1ccc(N2CCN(C(=O)c3cccs3)CC2)cc1	5%	-27%	4.6µM*	6.5µM*	8%	?
COc1ccc(Nc2nc(NCCN3CCOCC3)nc(Nc3ccc(OC)cc3)n2)cc1	.	-2%	11µM*	14µM*	-20%	-91*
COc1ccc(NC(=O)CN(c2ccc(OC)c(Cl)c2)S(=O)(=O)c2ccccc2)c(OC)c1	.	?	?	23µM*	8%	39
CCOC(=O)c1noc(C)c1C(=O)Nc1nc(C)cc(C)n1	-2%	-8%	-2%	-7%	-8%	29
Cc1ccc(NC(=O)Cn2c(=O)n(CCc3ccccc3)c(=O)c3c4c(sc32)CCCC4)c(C)c1	2%	8%	5%	5%	10%	.
COC(=O)C(C)Sc1nc2c([nH]c3ccccc32)c(=O)n1-c1ccc(OC)cc1 (stereo not given)	5%	1%	?	-28%	-5%	.
O=C(N/N=C/c1ccccc1O)NC12CC3CC(CC(C3)C1)C2	.	11µM*	?	?	-128%	?
SMILES	TDP1 block	TGFb inhibitor	TDP1 cell CPT	TDP1 cell noCPT	HepG2 tox	IL-1B inflam inh
CC1(C)SC2C(NC(=O)C(NC(=O)N3CCNC3=O)c3ccccc3)C(=O)N2C1C(=O)O (stereo not given)	-12%[56.1 µM]	.	5%	-1%	.	.
Cn1c2ccccc2c2cc(/C=C(\NC(=O)c3ccccc3)C(=O)O)ccc21	-5%	5%	11%	-9%	19%	18
COc1ccc(CNC(=O)CN(C(=O)CCC(=O)Nc2ccccn2)c2ccc3c(c2)OCO3)cc1	6%	?	-5%	-24%	-36%	-13
COc1ccc(-c2cc3nc(CCl)[nH]c(=O)c3s2)cc1	5%	?	4.6µM*	4.1µM*	22µM*	-6
CCOC(=O)c1ccc(-c2ccc(/C=C(\C#N)C(=O)Nc3cccc(C)c3)o2)cc1	2%	-5%	.	.	-30%	.
CC(C)CCNC(=O)C1CCN(C(=O)c2cc3sccc3n2Cc2ccc(Cl)cc2)CC1	4%	6.3µM*	18µM*	9.2µM*	-21%	.
COC(=O)c1ccc(C(NC(=O)OCc2ccccc2)/C(C)=C/[C@@H](C)C(=O)N(C)Cc2cccnc2)cc1 (stereo not given in full)	13%	.	.	.	.	.
CN(C)c1ccc2c(=O)c3ccccc3oc2n1	.	-2%	-31%	?	-27%	15
CC12CCC(=O)C=C1C(O)CC1C2CCC2(C)C1CCC2(O)C(=O)CO (stereo not given)	.	1%	?	-18%	-3%	4
CC(C)COC(=O)N1CCCCC1c1cc(C(=O)NCc2ccc(F)cc2)no1 (stereo not given)	.	-2%	?	21µM*	-5%	-12
COC(=O)CNC(=O)C1(C)C=CC2(CCCCC2)N1C(C)=O (stereo not given)	1%	.	.	.	.	.
Cc1ccc(C(C(=O)NC2CCCC2)N(C(=O)c2csnn2)c2ccccc2)o1 (stereo not given)	.	-22%	8%	-1%	0%	9
O=C(c1ccncc1)N1CCC[C@@]2(CCN(c3ccccn3)C2)C1	.	.	26%	0%	.	.
NS(=O)(=O)c1ccc(N=Nc2c(O)ccc3ccccc23)cc1	2%	?	-13%	?	-74%	-29
Cc1ccc2oc(C(=O)N(Cc3sccc3C)C3CCS(=O)(=O)C3)c(C)c2c1 (stereo not given)	5%	.	5.8µM*	5.2µM*	-20%	.
COc1ccc(OC)c(S(=O)(=O)n2ccnc2C(C)C)c1	.	-8%	2%	3%	1%	-3
COc1ccc(-c2nc3sc(CCNC(=O)c4cc(OC)c(OC)c(OC)c4)c(C)n3n2)cc1	0%	?	23µM*	16µM*	-22%	.
